From PubChem BioAssay AID1076 (NMMLSC, 2008)
Active and inactive are the calls of the source.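 Rule for the calls: active = cell event count below 40, meaning activity score above 60 where score is 100 minus count; inactive = the rest.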

Assay: cytotoxicity in LNCaP prostate cells – cell-based, cell event count, single point, cytotoxicity control for prostate differentiation activator project, confirmation (AID 1076);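 note: counts scatter-gated live cells after medium removal discards detached dead cells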
Details: LNCaP cell loss, flow cytometry event count, 4 d, stronger effect = lower value

Compound	cell event count (at 100 µM)	cell event count (event count, at 10 µM)
O=C1CCCc2c1cc(C(=O)NC1CCSC1=O)c(=O)n2-c1ccccc1 (configuration not stated)	253 (inactive)	155
CN1CCN(c2oc(COc3ccc(-c4ccccc4)cc3)nc2C#N)CC1	5 (inactive)	174
CCn1c(=O)cc(SCC(=O)NCCCN2CCN(c3ccccc3F)CC2)c2ccccc21	6 (inactive)	338
COc1ccc(-c2noc(CCC(=O)NCCCN3CCC(Cc4ccccc4)CC3)n2)cc1	23 (active)	51
COc1ccc(-c2noc(-c3cc(Cl)ccc3Cl)n2)cc1OC	77 (inactive)	110
Oc1c(CN2CCCCC2)cc(COCc2ccccc2)c2cccnc12	35 (inactive)	92
Cc1ccc(C)c(N2CCN(CCCNC(=O)Cn3cc4c(n3)CCC(C)C4)CC2)c1 (configuration not stated)	5 (inactive)	276
CCN(CC)CCCNC(=O)c1cc2c(-c3ccc(Cl)cc3)nn(C)c2s1	13 (active)	71.5
CCN(CC)CCNC(=O)c1ccc(N2CCCCC2)c(NS(=O)(=O)c2ccc(C)cc2)c1	17 (inactive)	197
Cc1ccc2c(c1)c1c(n2CC(O)CNC(CO)(CO)CO)CCCC1 (configuration not stated)	70 (inactive)	392
COc1ccc(OC)c(CNC(=O)CCNC(=O)Cn2ccc3ccccc3c2=O)c1	63 (inactive)	73
Cc1oc(-c2ccc(Cl)cc2)nc1CN1CCCC(C(=O)NCCCN2CCOCC2)C1 (configuration not stated)	42 (inactive)	182
COc1ccc(N2CCN(CCCNC(=O)CCCn3c(=O)[nH]c4ccsc4c3=O)CC2)cc1	13 (active)	25.5
COC(=O)c1cc2oc3ccccc3c2n1CC(=O)Nc1ccccc1OC	169 (inactive)	184
Cc1oc(-c2cccc(Cl)c2)nc1CN1CCC(C(=O)NCC2CCCO2)CC1 (configuration not stated)	174 (inactive)	165
Cn1c(=O)cc(SCC(=O)NCCCN2CCN(c3ccc(F)cc3)CC2)c2ccccc21	30 (inactive)	211
COc1ccc(-c2cc(C(F)(F)F)nc(N3CCN(Cc4ccccc4)CC3)n2)cc1OC	152 (inactive)	376
CCCOc1ccc2nc(NC(=O)OC)[nH]c2c1	12 (inactive)	102
CC1(C)CC(=O)c2cc(OCC(=O)NCCCN3CCN(c4ccc(F)cc4)CC3)ccc2O1	17 (inactive)	112
CCc1nnc(NC(=O)CSc2nc3ccccc3s2)s1	209 (inactive)	142
O=C(CSc1nc2c(c(=O)n1-c1ccc(F)cc1)SCC2)NCC1CCCO1 (configuration not stated)	207 (inactive)	132

Compound	cell event count (at 100 µM)	cell event count (event count, at 10 µM)
CCCS(=O)(=O)N1CCCC(C(=O)NCCCN2CCN(c3cccc(Cl)c3)CC2)C1 (configuration not stated)	53 (inactive)	114
CN1CCN(c2cc3c(c4c2[nH]c2ccccc24)C(=O)CC(C)(C)C3)CC1	31 (inactive)	231
CCOC(=O)CSc1nnc(CNC(=O)c2ccccc2OC)n1-c1ccc(OC)cc1	256 (inactive)	156
c1cncc(-c2nc3ccccc3o2)c1	49 (inactive)	89.5
CN(CC(=O)Nc1ccc2c(c1)OCCO2)S(=O)(=O)c1cccc2cccnc12	95 (inactive)	156
Cc1oc(-c2ccc(Cl)cc2)nc1CN1CCCC(C(=O)NCc2ccccn2)C1 (configuration not stated)	34 (inactive)	168
COc1ccc(Cc2nc(-c3ccc(-n4cccc4)cc3)no2)cc1OC	17 (active)	28
Cn1cc(CNC(=O)C2c3ccccc3Oc3ccccc32)cn1	465 (inactive)	217
CC1=C(n2nnc3ccccc32)C(c2ccccc2)C(C#N)=C(N)O1 (configuration not stated)	96 (inactive)	97.5
CCOc1ccc(-n2cc(C(=O)N3CCC(C)CC3)c3cc(OC)c(OC)cc3c2=O)cc1	202 (inactive)	251
CCn1c(=N)n(CC(O)COc2cccc(C)c2)c2ccccc21 (configuration not stated)	2 (active)	50.5
COc1ccc(CCNC(=O)C2CCCN(Cc3nc(-c4cccc(Cl)c4)oc3C)C2)cc1OC (configuration not stated)	21 (inactive)	247
COCCn1c(=O)[nH]c2cc(C(=O)NCCCN3CCN(c4ccc(F)cc4)CC3)ccc2c1=O	140 (inactive)	194
CC(C)Cc1nc2oc3c(N4CCN(CCO)CC4)ncnc3c2c2c1CCCC2	3 (inactive)	120
CN(C)CCCN1c2ccccc2CCc2ccc(Cl)cc21	43 (inactive)	74
Cc1ccc2c(c1)c1c(n2CC(O)Cn2c(C)nc3ccccc32)/C(=N\O)CCC1 (configuration not stated)	16 (inactive)	454
CCS(=O)(=O)N1CCC(C(=O)NCCCN2CCN(c3ccccc3F)CC2)CC1	135 (inactive)	70.5
CN1CCN(CCCNC(=O)c2cc3c(-c4ccc(Cl)cc4)nn(C)c3s2)CC1	7 (inactive)	146
CCc1ccc(-c2nc(CN3CCC(C(=O)N4CCN(c5ccccn5)CC4)CC3)c(C)o2)cc1	10 (inactive)	212
COc1ccccc1CNC(=O)C1CCN(Cc2nc(-c3cccc(Cl)c3)oc2C)CC1	9 (inactive)	158
COc1ccc(-n2c3c(cc(C(=O)N4CCC(C)CC4)c2=O)C(=O)CC(C)(C)C3)cc1	115 (inactive)	93

Compound	cell event count (at 100 µM)	cell event count (event count, at 10 µM)
CCOc1nc(-c2ccccc2O)nc2ccccc12	252 (inactive)	250
CCN(CCNC(=O)C1CCN(Cc2nc(-c3ccc(Cl)cc3)oc2C)CC1)c1ccccc1	24 (inactive)	391
CCn1c(=O)cc(SCC(=O)NCCN2CCN(Cc3ccccc3)CC2)c2ccccc21	228 (inactive)	356
Cc1onc(-c2ccccc2Cl)c1C(=O)N(C)C1CCCCC1	25 (inactive)	188
COc1ccc2c(c1)CCc1c(C(=O)Nc3cc(C)n(Cc4ccc(Cl)cc4)n3)noc1-2	43 (inactive)	406
Cn1c(=O)n(C)c2cc(CN3C(=O)OC(C)(C)C3(C)O)ccc21 (configuration not stated)	211 (inactive)	145
CSc1nc2ccc(Nc3nc(N4CCOCC4)nc(N4CCOCC4)n3)cc2s1	48 (inactive)	138
COc1ccc(C(CC(=O)O)NC(=O)Cc2ccccc2)cc1 (configuration not stated)	186 (inactive)	66.5
CCN1C=C(Cc2cccs2)C2=C(C1)C(c1cccs1)C(C#N)=C(N)O2 (configuration not stated)	40 (inactive)	200
Cc1cc(C)nc(N2CCC(C(=O)Nc3ccc(Oc4ccccc4)cc3)CC2)n1	145 (inactive)	398
C=C(C)Cn1c(-c2ccccc2)nc2ccccc21	16 (inactive)	106
CCc1ccc(-c2nc(CN3CCC(C(=O)NCCN(CC)c4ccccc4)CC3)c(C)o2)cc1	6 (inactive)	150
CC(C)(O)c1cn(-c2nonc2N)nn1	249 (inactive)	106
Cc1cc(N2CCN(C)CC2)nc2ccc(NC(=O)c3ccc4c(c3)OCO4)cc12	57 (inactive)	278
CCOC(=O)c1ccc(-c2n[nH]c(=O)c3ccccc23)cc1	345 (inactive)	236
Cc1ccc(Nc2cc(=O)n(C3CCCCC3)c(=O)[nH]2)cc1C	3 (active)	62.5
COc1ccc(-c2oc3ncn(CCN4CCOCC4)c(=N)c3c2-c2ccc(OC)cc2)cc1	26 (inactive)	237
Cc1oc(-c2ccc(Cl)cc2)nc1CN1CCCC(C(=O)NCCCN2CCCC2=O)C1 (configuration not stated)	43 (inactive)	258
COC(=O)c1cc(-c2ccccc2)sc1NC(=O)c1cc(C)on1	10 (active)	42.5
COc1ccc(-n2c(C)nc3c(cnn3-c3ccc(Cl)cc3)c2=O)cc1	45 (inactive)	84
CCn1c(=O)cc(SCC(=O)NCCCN2CCN(c3ccc(F)cc3)CC2)c2ccccc21	14 (inactive)	241

Compound	cell event count (at 100 µM)	cell event count (event count, at 10 µM)
CC(=O)c1cccc(NC2c3ccccc3C(=O)N2Cc2ccc3c(c2)OCO3)c1 (configuration not stated)	121 (inactive)	281
Cc1ccccc1-c1nc(CN2CCC(C(=O)NCc3cccnc3)CC2)c(C)o1	268 (inactive)	208
Cc1oc(-c2ccc(Cl)cc2)nc1CN1CCC(C(=O)NCCCN2CCCC2=O)CC1	51 (inactive)	115
O=C(CCN1C(=O)COc2ccccc21)NCCCN1CCN(c2ccc(F)cc2)CC1	117 (inactive)	146
COc1ccc(-n2nnnc2SCC(=O)c2ccc(O)c(O)c2)cc1	9 (inactive)	205
Cc1ccc(-c2noc(CCC(=O)NC3CCN(Cc4ccccc4)CC3)n2)cc1	9 (active)	77.5
COc1ccc(N2CCN(CCCNC(=O)CN3CCN(Cc4ccccc4C)C3=O)CC2)cc1	19 (inactive)	87.5
Cc1cc(N2CCC(N(C)C3CCCC3)CC2)nc2cc(O)ccc12	26 (inactive)	196
CCN(CCNC(=O)C1CCN(Cc2nc(-c3cccc(Cl)c3)oc2C)CC1)c1ccccc1	3 (active)	83
COc1cccc(Oc2cnc(N)nc2-c2ccc(OC)cc2O)c1	9 (inactive)	180
COC(=O)c1ccc2c(=O)n(Cc3ccco3)c(SCC(=O)Nc3ccc(C)c(Cl)c3)nc2c1	138 (inactive)	146
COc1ccc(Nc2nc(N3CCCC3)c3ccccc3n2)cc1	50 (inactive)	180
Cc1ccc(Cn2ccc(NC(=O)c3cc(-c4ccc(Br)cc4)on3)n2)cc1	257 (inactive)	132
CCN1CCCC1CNC(=O)c1cc2c(-c3cccc(OC)c3)nn(C)c2s1 (configuration not stated)	25 (inactive)	81.5
CC(C)(C)c1ccc(C(O)CCCN2CCC(C(O)(c3ccccc3)c3ccccc3)CC2)cc1 (configuration not stated)	12 (inactive)	90
COc1ccc(CN2C(=O)C(O)(CC(=O)c3c(C)n[nH]c3C)c3ccccc32)cc1OC (configuration not stated)	284 (inactive)	248
COc1ccc(CCNC(=O)C2CCN(Cc3nc(-c4ccccc4C)oc3C)CC2)cc1OC	1 (inactive)	188
Cc1ccccc1-c1nc(CN2CCCC(C(=O)NCCCN3CCOCC3)C2)c(C)o1 (configuration not stated)	145 (inactive)	175
